Where “and” joins values, the source holds several entries; their conditions need not be identical. Equal values may be shown once. Records with an inconclusive call do not appear. More than one record can exist for a structure, and the calls need not agree. Calls of active or inactive are those of the source. The calls were made as follows, unless noted: active = hit-call score of the fitted dose curve at least 0.9, where 1 is the maximum; inactive = score below 0.9.

Assay [1] deals with Hepatocyte nuclear factor 4-alpha (Homo sapiens) (UniProt P41235). As to the kind of experiment: ATG_HNF4a_TRANS: Attagene TRANS-FACTORIAL HepG2 Assay for human Hepatocyte Nuclear Factor 4 alpha (HNF4a) (AID 2282982; active = hit-call score of the fitted dose curve at least 0.9, where 1 is the maximum). The note with it: HepG2 HNF4a transactivation reporter, mRNA readout. The gist of the method: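 Using HepG2 liver cells transfected with GAL4-UAS reporter units, chemical-induced mRNA increases were assessed after 24 hours. Fluorescent RT-PCR fragments were separated by capillary electrophoresis and compared with DMSO negative controls.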
Hepatocyte nuclear factor 4-alpha (Homo sapiens), sequence (P41235 whole entry, looked up, the tested form may be a part): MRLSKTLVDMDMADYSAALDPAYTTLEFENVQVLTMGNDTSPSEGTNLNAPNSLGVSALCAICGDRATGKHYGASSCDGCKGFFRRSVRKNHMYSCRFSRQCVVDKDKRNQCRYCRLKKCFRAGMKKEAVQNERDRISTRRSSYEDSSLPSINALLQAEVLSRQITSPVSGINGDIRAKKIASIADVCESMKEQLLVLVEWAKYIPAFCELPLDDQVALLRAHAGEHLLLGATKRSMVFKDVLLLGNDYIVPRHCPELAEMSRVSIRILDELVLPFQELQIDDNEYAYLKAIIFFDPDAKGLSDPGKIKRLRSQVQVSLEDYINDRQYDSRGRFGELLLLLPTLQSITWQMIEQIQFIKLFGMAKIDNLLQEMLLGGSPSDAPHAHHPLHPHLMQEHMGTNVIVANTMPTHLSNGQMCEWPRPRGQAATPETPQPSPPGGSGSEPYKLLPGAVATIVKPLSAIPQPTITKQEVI

Assay [2] can be described thus: ATG_M_06_TRANS: Attagene TRANS-FACTORIAL HepG2 Assay for M06 Transcription Factor (Internal Marker) (AID 2282983; active = hit-call score of the fitted dose curve at least 0.9, where 1 is the maximum;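 as to AC50: potency for rise in reporter mRNA above DMSO baseline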). The note with it: HepG2 Attagene TRANS M06 internal marker reporter. The gist of the method:
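Background control endpoint: reporter mRNA from transiently transfected HepG2 after 24 h dosing, detected by RT-PCR with capillary electrophoresis fluorescence. Analysed for gain versus DMSO.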

The nature of assay [3]: ATG_M_32_TRANS: Attagene TRANS-FACTORIAL HepG2 Assay for M32 Transcription Factor (Internal Marker) (AID 2282984; active = hit-call score of the fitted dose curve at least 0.9, where 1 is the maximum). The note with it: HepG2 Attagene TRANS M32 internal marker reporter. The gist of the method:
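Fluorescence-detected mRNA induction, HepG2 liver cells, 24 h after dosing. Multiple GAL4-UAS reporter units introduced by transient transfection; background-control endpoint analysed for gain of signal against DMSO.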

Assay [4] concerns the target Transcriptional activator Myb (Homo sapiens) (UniProt P10242). As to the kind of experiment: ATG_Myb_CIS: Attagene CIS-FACTORIAL HepG2 Assay for human Myeloblastosis (Myb) Proto-Oncogene Transcription Factor (AID 2282986). The note with it: HepG2 Attagene CIS-FACTORIAL Myb reporter transcription; actives raise or lower the signal. A digest of the protocol: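 Reporter mRNA is quantified by RT-PCR and capillary electrophoresis 24 h after dosing HepG2 cells transfected with cis-regulated reporter units, which track endogenous transcription factor activity. Gain and loss of signal are fitted versus DMSO baseline.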

In assay [5] the target is Nuclear respiratory factor 1 (Homo sapiens) (UniProt Q16656). As to the kind of experiment: ATG_NRF1_CIS: Attagene CIS-FACTORIAL HepG2 Assay for human Nuclear Respiratory Factor 1 (NRF1) Orphan Gene (AID 2282987). The note with it: HepG2 NRF1 cis-element reporter, Attagene multiplex; actives raise or lower the signal. The gist of the method:
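Endogenous NRF1-driven reporter transcription in transfected HepG2 cells after 24 h treatment. Readout: RT-PCR products, 6-FAM labelled and resolved by capillary electrophoresis; changes fitted both directions relative to DMSO.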

Assay [6] can be described thus: ATG_NFI_CIS: Attagene CIS-FACTORIAL HepG2 Assay for human Nuclear Factor I (NFI) (AID 2282989). The note with it: HepG2 cis-regulatory reporter, NFI response element transcription; actives raise or lower the signal. The gist of the method:
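HepG2, transient MRTU, 24 h exposure; RNA→cDNA→PCR→FAM label→HpaI→CE fluorescence. Bidirectional fit, DMSO = baseline.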

Assay [7] deals with Myc proto-oncogene protein (Homo sapiens) (UniProt P01106). As to the kind of experiment: ATG_Myc_CIS: Attagene CIS-FACTORIAL HepG2 Assay for human Myelocytomatosis (Myc) Proto-Oncogene Transcription Factor (AID 2282990). The note with it: HepG2, Attagene cis-reporter transcription factor activity; actives raise or lower the signal. A digest of the protocol: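 DMSO-normalised, bidirectionally fitted reporter mRNA signal. HepG2 cells transfected with cis reporter constructs, treated 24 h; transcripts detected by RT-PCR, 6-FAM primer extension and CE.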
Myc proto-oncogene protein (Homo sapiens), sequence (P01106 whole entry, looked up): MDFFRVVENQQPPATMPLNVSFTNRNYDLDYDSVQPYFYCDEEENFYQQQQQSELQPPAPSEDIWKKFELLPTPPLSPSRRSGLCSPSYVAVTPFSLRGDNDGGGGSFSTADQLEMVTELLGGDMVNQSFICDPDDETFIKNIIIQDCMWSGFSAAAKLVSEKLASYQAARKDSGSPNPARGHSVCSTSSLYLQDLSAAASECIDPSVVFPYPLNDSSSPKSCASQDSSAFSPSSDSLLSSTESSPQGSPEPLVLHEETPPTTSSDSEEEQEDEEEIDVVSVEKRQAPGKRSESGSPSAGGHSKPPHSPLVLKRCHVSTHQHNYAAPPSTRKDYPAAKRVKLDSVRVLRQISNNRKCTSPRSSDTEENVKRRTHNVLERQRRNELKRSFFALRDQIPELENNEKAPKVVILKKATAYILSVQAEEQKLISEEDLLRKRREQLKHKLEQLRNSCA

Assay [8] is described as follows: ATG_NF_kB_CIS: Attagene CIS-FACTORIAL HepG2 Assay for human Nuclear Factor Kappa B (NF-kB) (AID 2282991). The note with it: HepG2 Attagene cis-factorial NF-kB reporter mRNA; actives raise or lower the signal. The gist of the method: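 Readout is reporter transcript level, gain or loss versus DMSO, measured 24 h post-dose via RT-PCR, fluorescent labelling and capillary electrophoresis. Human HepG2 liver cells carried transiently transfected CIS reporter constructs reflecting endogenous factors.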

The nature of assay [9]: ATG_NRF2_ARE_CIS: Attagene CIS-FACTORIAL HepG2 Assay for human Nuclear Factor Erythroid 2 Related Factor 2 (NFR2) response to Antioxidant Response Elements (ARE) (AID 2282992). The note with it: HepG2 Attagene ARE/NRF2 reporter, transcription factor activity; actives raise or lower the signal. The gist of the method: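 Readout: reporter mRNA quantified by RT-PCR plus FAM-labelled primer extension, HpaI digestion and capillary electrophoresis, 24 h after dosing transfected HepG2 cells. Gain or loss of signal is fitted bidirectionally against DMSO baseline.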

Assay [10] is described as follows: ATG_Oct_MLP_CIS: Attagene CIS-FACTORIAL HepG2 Assay for human Octamer-Binding Transcription Factor (Oct) (AID 2282993). The note with it: HepG2 Attagene cis-factorial Oct reporter, mRNA; actives raise or lower the signal. The gist of the method:
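Multiplexed cis-reporter assay in human liver HepG2 cells, 24 h incubation. Reporter RNA amplified and labelled, then resolved by capillary electrophoresis; DMSO serves as negative control and baseline.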

Assay [11] concerns the target Cellular tumor antigen p53 (Homo sapiens) (UniProt P04637). As to the kind of experiment: ATG_p53_CIS: Attagene CIS-FACTORIAL HepG2 Assay for human p53 Transcription Factor (AID 2282994). The note with it: HepG2 p53 cis-element reporter, Attagene mRNA; actives raise or lower the signal. A digest of the protocol:
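Read-out: reporter mRNA by RT-PCR plus capillary electrophoresis with fluorescence detection. Human HepG2 liver cells carried transfected multi-reporter cis-element constructs, dosed 24 h. Gain or loss of signal fitted bidirectionally against DMSO control.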

Assay [12] can be described thus: BSK_3C_TissueFactor: BioMAP Diversity Plus: 3C Assay for Tissue Factor Biomarker Activity (AID 2282997). The note with it: BioMAP 3C HUVEC, tissue factor biomarker readout; actives raise or lower the signal. A digest of the protocol:
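After a 24 h chemical exposure of primary human umbilical vein endothelial cells, Tissue Factor levels were quantified by ELISA.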

A short description of assay [13]: BSK_3C_uPAR: BioMAP Diversity Plus: 3C Assay for Urokinase-type plasminogen activator receptor (uPAR) Biomarker Activity (AID 2282998). The note with it: BioMAP 3C HUVEC, uPAR biomarker ELISA; actives raise or lower the signal. A digest of the protocol:
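Dose primary human umbilical vein endothelial cells, incubate 24 h, measure cell-surface uPAR by ELISA, then fit the signal in both directions against the DMSO negative control.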

The nature of assay [14]: BSK_3C_VCAM1: BioMAP Diversity Plus: 3C Assay for Vascular cell adhesion molecule 1 (VCAM1) Biomarker Activity (AID 2282999). The note with it: BioMAP 3C HUVEC, VCAM1 ELISA, cytokine-stimulated; actives raise or lower the signal. A digest of the protocol: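 Vascular primary endothelium (human umbilical vein) was exposed to chemicals and assayed 24 h later. VCAM-1 levels came from ELISA, with DMSO serving as baseline for bidirectional fitting.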
(In general: ELISA stands for enzyme-linked immunosorbent assay.)

Assay [15] in a line: BSK_4H_Eotaxin3: BioMAP Diversity Plus: 4H Assay for Eotaxin 3 Biomarker Activity (AID 2283000).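 As to outcome: CCL26 protein level quantified by ELISA in parallel with SRB cytotoxicity check.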 The note with it: primary human endothelial cells (HUVEC); actives raise or lower the signal. A digest of the protocol: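 Chemicals were added to human umbilical vein endothelium cultures, and Eotaxin-3 was quantified by ELISA at 24 h. Values were derived by bidirectional fitting with DMSO serving as negative control and activity baseline.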

For assay [16], the target named is human Peroxisome Proliferator-activated Receptor alpha (PPARa), PPARA (gene 5465) (UniProt Q07869). As to the kind of experiment: ATG_PPARa_TRANS: Attagene TRANS-FACTORIAL HepG2 Assay for human Peroxisome Proliferator-activated Receptor alpha (PPARa) (AID 2283001; active = hit-call score of the fitted dose curve at least 0.9, where 1 is the maximum). The gist of the method: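 Exposure: 24 h, transiently transfected HepG2 cells. Endpoint: GAL4-UAS reporter mRNA, RT-PCR with capillary electrophoresis fluorescence. Baseline: DMSO; increases fitted.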
human Peroxisome Proliferator-activated Receptor alpha (PPARa), PPARA (gene 5465), sequence (Q07869 whole entry, looked up, the tested form may be a part): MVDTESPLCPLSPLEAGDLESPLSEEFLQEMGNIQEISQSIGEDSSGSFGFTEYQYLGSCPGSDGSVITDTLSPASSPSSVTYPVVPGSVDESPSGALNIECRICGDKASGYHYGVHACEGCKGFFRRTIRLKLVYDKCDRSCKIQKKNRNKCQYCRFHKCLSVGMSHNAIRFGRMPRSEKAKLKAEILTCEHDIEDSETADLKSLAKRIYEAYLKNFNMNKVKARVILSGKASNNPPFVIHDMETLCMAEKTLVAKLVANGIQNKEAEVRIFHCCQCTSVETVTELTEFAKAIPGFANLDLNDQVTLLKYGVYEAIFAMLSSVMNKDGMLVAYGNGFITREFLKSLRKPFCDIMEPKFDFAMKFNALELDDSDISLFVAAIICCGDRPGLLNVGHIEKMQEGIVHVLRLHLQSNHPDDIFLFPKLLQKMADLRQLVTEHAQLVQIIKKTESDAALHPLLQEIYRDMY

The target in assay [17] is human Peroxisome Proliferator-activated Receptor delta (PPARd), PPARD (gene 5467) (UniProt Q03181). As to the kind of experiment: ATG_PPARd_TRANS: Attagene TRANS-FACTORIAL HepG2 Assay for human Peroxisome Proliferator-activated Receptor delta (PPARd) (AID 2283002; active = hit-call score of the fitted dose curve at least 0.9, where 1 is the maximum). The gist of the method: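 Measured quantity: GAL4-UAS reporter transcript induction in HepG2 after 24 h chemical dosing, with NR-Gal4 chimeras supplied by transient transfection. Detection by RT-PCR and capillary electrophoresis; upward fit against DMSO.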
human Peroxisome Proliferator-activated Receptor delta (PPARd), PPARD (gene 5467), sequence (Q03181 whole entry, looked up, the tested form may be a part): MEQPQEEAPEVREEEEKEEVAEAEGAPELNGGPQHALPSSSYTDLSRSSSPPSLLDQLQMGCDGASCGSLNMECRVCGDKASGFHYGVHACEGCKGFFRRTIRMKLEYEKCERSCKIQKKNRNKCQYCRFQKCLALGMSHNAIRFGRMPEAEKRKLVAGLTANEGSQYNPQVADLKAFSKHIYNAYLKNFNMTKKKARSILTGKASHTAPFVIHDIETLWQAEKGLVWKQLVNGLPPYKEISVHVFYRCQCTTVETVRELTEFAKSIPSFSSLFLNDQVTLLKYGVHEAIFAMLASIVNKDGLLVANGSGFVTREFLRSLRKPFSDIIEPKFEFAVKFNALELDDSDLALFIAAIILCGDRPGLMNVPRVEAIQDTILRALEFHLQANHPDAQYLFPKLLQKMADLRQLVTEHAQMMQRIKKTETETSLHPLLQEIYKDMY

Read-out in assay [18]: Intercellular Adhesion Molecule 1 (ICAM1), ICAM1 (gene 3383)
As to the kind of experiment: BSK_3C_ICAM1: BioMAP Diversity Plus: 3C Assay for Intercellular Adhesion Molecule 1 (ICAM1) Biomarker Activity (AID 2283003). The note with it: primary human endothelial cells (HUVEC); actives raise or lower the signal. A digest of the protocol:
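Using DMSO as baseline, bidirectional curve fitting was applied to ICAM-1 ELISA signals from HUVEC in the 3C system, measured 24 h after compound addition.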

The target of assay [19] is Nuclear receptor subfamily 4 group A member 2 (Homo sapiens) (UniProt P43354). As to the kind of experiment: ATG_NURR1_TRANS: Attagene TRANS-FACTORIAL HepG2 Assay for human Nuclear Receptor Related Protein 1 (NURR1) (AID 2282985; active = hit-call score of the fitted dose curve at least 0.9, where 1 is the maximum). The note with it: HepG2 Attagene TRANS reporter, mRNA readout. The gist of the method: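 Chimeric NR-Gal4 proteins were expressed in human HepG2 cells bearing GAL4-UAS reporter units, and induced reporter mRNA was quantified 24 h post-dosing by RT-PCR and capillary electrophoresis.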
Nuclear receptor subfamily 4 group A member 2 (Homo sapiens), sequence (P43354 whole entry, looked up, the tested form may be a part): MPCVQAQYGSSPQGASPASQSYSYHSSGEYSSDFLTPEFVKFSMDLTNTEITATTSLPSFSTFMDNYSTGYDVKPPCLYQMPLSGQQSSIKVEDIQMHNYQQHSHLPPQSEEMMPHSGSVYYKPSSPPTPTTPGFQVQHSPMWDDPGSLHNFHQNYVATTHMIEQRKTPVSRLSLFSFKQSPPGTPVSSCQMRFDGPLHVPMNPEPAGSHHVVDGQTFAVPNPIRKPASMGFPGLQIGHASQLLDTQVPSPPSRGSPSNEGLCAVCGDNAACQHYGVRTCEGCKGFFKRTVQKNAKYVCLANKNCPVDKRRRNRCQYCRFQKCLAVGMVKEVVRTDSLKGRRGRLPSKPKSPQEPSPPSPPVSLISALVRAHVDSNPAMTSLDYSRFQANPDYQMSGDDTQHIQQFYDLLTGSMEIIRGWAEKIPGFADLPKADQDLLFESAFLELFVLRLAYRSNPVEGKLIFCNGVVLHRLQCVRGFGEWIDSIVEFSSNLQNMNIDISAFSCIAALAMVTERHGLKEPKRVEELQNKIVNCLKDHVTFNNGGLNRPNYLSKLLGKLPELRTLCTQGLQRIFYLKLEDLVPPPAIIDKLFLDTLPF

A short description of assay [20]: ATG_M_61_TRANS: Attagene TRANS-FACTORIAL HepG2 Assay for M61 Transcription Factor (Internal Marker) (AID 2282988). The note with it: HepG2 Attagene TRANS M61 internal marker reporter. A digest of the protocol: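 Background-control reporter transcript, measured after 24 h chemical exposure of transiently transfected HepG2 cells carrying multiple GAL4-UAS reporter units. Read-out by RT-PCR with 6-FAM primer extension and capillary electrophoresis, gain of signal versus DMSO.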

Nuclear respiratory factor 1 (Homo sapiens), sequence (Q16656 whole entry, looked up): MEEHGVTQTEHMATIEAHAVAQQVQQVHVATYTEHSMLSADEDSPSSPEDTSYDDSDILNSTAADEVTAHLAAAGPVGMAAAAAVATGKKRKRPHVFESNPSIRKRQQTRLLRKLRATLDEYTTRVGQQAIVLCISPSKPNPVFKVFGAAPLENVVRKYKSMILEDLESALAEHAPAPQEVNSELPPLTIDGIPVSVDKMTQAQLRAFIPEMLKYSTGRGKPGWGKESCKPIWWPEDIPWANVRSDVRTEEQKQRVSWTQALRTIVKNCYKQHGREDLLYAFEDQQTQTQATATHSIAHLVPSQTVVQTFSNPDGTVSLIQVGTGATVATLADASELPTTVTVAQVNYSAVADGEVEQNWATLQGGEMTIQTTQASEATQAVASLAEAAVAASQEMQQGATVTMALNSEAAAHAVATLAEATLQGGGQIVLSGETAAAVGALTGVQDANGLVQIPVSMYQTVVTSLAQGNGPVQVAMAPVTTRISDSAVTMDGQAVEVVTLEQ
Cellular tumor antigen p53 (Homo sapiens), sequence (P04637 whole entry, looked up): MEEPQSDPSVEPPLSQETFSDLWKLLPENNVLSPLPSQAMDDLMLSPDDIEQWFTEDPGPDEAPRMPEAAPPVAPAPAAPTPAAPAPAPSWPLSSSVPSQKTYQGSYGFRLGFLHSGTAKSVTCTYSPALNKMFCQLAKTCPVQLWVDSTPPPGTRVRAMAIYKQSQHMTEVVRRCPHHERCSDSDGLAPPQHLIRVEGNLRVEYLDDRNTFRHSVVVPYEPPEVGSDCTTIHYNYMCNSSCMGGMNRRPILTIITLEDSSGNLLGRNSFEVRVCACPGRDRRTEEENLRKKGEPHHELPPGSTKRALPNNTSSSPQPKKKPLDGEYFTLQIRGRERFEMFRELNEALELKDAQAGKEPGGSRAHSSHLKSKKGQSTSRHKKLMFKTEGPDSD
Transcriptional activator Myb (Homo sapiens), sequence (P10242 whole entry, looked up): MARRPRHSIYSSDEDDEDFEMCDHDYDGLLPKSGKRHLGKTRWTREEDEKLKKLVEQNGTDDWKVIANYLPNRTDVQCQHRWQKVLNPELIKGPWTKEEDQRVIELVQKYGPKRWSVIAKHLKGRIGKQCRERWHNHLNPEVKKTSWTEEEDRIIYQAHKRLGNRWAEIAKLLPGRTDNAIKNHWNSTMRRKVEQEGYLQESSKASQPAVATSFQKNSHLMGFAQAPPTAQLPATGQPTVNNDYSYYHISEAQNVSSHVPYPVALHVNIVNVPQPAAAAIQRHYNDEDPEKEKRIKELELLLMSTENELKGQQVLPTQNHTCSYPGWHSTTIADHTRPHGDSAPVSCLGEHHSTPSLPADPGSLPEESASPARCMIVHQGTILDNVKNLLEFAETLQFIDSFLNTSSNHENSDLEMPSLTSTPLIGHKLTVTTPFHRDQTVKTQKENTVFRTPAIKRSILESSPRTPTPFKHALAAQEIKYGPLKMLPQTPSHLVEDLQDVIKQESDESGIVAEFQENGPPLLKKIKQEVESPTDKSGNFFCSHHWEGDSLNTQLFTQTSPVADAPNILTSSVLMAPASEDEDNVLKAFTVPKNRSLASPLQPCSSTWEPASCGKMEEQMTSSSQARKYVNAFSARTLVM

On to `COc1cc(OC)nc(NC(=O)NS(=O)(=O)c2ncccc2C(=O)N(C)C)n1`, for which the compound was classed as inactive in assay [1], in [2], in [3], in [4], in assay [5] and in assay [6]. For the same compound, the compound was classed as inactive in assay [7], in [8], in assay [9], in assay [10], in assay [11] and in [12]. For the same compound, the result in assay [13], in assay [14], in assay [15], in assay [16], in assay [17] and in assay [18] was inactive.
Take `Nc1ccc(-c2ccc(N)c(Cl)c2)cc1Cl`: the call in assay [1], in [2], in assay [3], in assay [19], in assay [4] and in assay [5] was inactive. In addition, the result in assay [6], in assay [7], in [11], in assay [12] and in assay [16] was inactive. Besides, the figures for the concentration at half-maximal activity (AC50) in [9], in assay [13] and in assay [15] were 2.66 µM (active), 6.24 µM (active) and 1.93 µM (active), respectively.
As to `CCC[CH2][Sn]([CH2]CCC)([CH2]CCC)[O]C(=O)c1ccccc1`, the AC50 (as a rule, the midpoint of the concentration-response curve, whichever way the signal moves) in assay [1] is 638 nM (active); in assay [2], 703 nM (active); in assay [19] it was 16.1 nM (active); in assay [9] it was 0.188 µM (active). The outcome in assay [3], in assay [4], in [5], in [20], in assay [6] and in assay [7] was inactive. The result in assay [8], in [10], in assay [11] and in assay [16] was inactive.
For the compound `COc1cc(-c2ccc(N)c(OC)c2)ccc1N`, the compound was called inactive in [1], in assay [2], in assay [19], in assay [4], in assay [5] and in assay [6]. Besides, the compound was classed as inactive in assay [7], in [8], in assay [9], in [11], in [13] and in assay [14]. For the same compound, the outcome in assay [15], in [16] and in assay [17] was inactive. The AC50 was 79.8 µM (active) in assay [6]; 27.5 µM (active) and 28.5 µM (active) in assay [10]; 4.68 µM (active) and 3.97 µM (active) in assay [12].
Turning to `CCCCCCCCC(=O)NCc1ccc(O)c(OC)c1`, the compound was classed as inactive in [1], in assay [2], in assay [3], in [19], in assay [4] and in [5]. For the same compound, the call in [7], in [8], in [12], in assay [13], in [14] and in assay [15] was inactive. In addition, the outcome in assay [16], in assay [17] and in assay [18] was inactive. The half-maximal activity concentration (AC50) in assay [6] is 151 µM (active); in assay [9], 38.3 µM (active).
On to `O=C(O)C(Cl)(Cl)Cl`, for which the compound was called inactive in assay [1], in [2], in [3], in assay [19], in [4] and in [5]. The outcome in [6], in assay [7], in assay [9], in assay [10], in [11] and in assay [12] was inactive. Moreover, the outcome in [13], in assay [15] and in [16] was inactive.
Turning to `N#Cc1ccccn1`, the compound was classed as inactive in assay [1], in [2], in assay [3], in assay [19], in [4] and in assay [5]. In addition, the outcome in assay [6], in assay [7], in assay [8], in [9], in [10] and in [11] was inactive.
For `COP(=O)(OC)OC`, the compound was classed as inactive in assay [1], in assay [2], in [3], in assay [4], in [5] and in assay [6]. Also, the compound was classed as inactive in assay [7], in assay [8], in assay [9], in assay [10], in assay [11] and in assay [16].
